Measured values taken from PubChem BioAssay AID1159580 (chemical genetic matrix, 2015).
The campaign covered roughly 5,500 compounds. About 2,000 (36%) were called active. About 18% were inconclusive and are not listed. No stated cut-off is given here; in the data, active means normalized growth mostly below about 0.91 (no sharp cut-off); inconclusive means no clear call, values can overlap the other calls; inactive means mostly above about 0.92. The list shows a part of the results.

Test: chemical genetic growth profiling, strain panel (AID 1159580);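 further: tested at 20 µM; growth read once vehicle control cultures reached saturation at 30 °C; 1 = growth at the plate median or of vehicle wells; lower values mean less growth of the strain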
Details: growth OD

Measured: normalized growth

Cc1cc(C)nc(NS(=O)(=O)c2ccc(N)cc2)n1
inactive: S. cerevisiae deletion strains, locus YJR066W, strain TOR1, hits give low values 0.929 | S. cerevisiae deletion strains, locus YJR075W, strain HOC1, hits give low values 0.98 | S. cerevisiae deletion strains, locus YKL009W, strain mrt4, hits give low values 0.961 | S. cerevisiae deletion strains, locus YKL068W, hits give low values 0.982 | S. cerevisiae deletion strains, locus YKL085W, strain MDH1 (second series), hits give low values 0.971 | S. cerevisiae deletion strains, locus YKL085W, strain MDH1, hits give low values 0.971 | S. cerevisiae deletion strains, locus YKL160W, strain elf1, hits give low values 1 | S. cerevisiae deletion strains, locus YKL190W, strain CNB1, hits give low values 1 | S. cerevisiae deletion strains, locus YKR001C, strain vps1, hits give low values 0.98 | S. cerevisiae deletion strains, locus YKR026C, strain gcn3, hits give low values 0.985 | S. cerevisiae deletion strains, locus YKR091W, strain srl3, hits give low values 0.958 | S. cerevisiae deletion strains, locus YLL001W, strain dnm1, hits give low values 1.03 | S. cerevisiae deletion strains, locus YLL026W, hits give low values 0.993 | S. cerevisiae deletion strains, locus YLL041C, strain sdh2, hits give low values 0.975 | S. cerevisiae deletion strains, locus YLR027C, strain aat2, hits give low values 0.985 | S. cerevisiae deletion strains, locus YLR039C, strain RIC1, hits give low values 0.981 | S. cerevisiae deletion strains, locus YLR058C, strain SHM2, hits give low values 0.986 | S. cerevisiae deletion strains, locus YLR102C, strain apc9, hits give low values 0.984 | S. cerevisiae deletion strains, locus YLR113W, strain HOG1, hits give low values 0.975 | S. cerevisiae deletion strains, locus YLR221C, strain rsa3, hits give low values 0.958 | S. cerevisiae deletion strains, locus YLR258W, strain gsy2, hits give low values 0.977 | S. cerevisiae deletion strains, locus YLR262C, strain YPT6 (second series), hits give low values 0.972 | S. cerevisiae deletion strains, locus YLR262C, strain YPT6, hits give low values 0.986 | S. cerevisiae deletion strains, locus YLR268W, strain sec22, hits give low values 0.952 | S. cerevisiae deletion strains, locus YLR320W, strain mms22, hits give low values 0.957 | S. cerevisiae deletion strains, locus YLR330W, strain CHS5, hits give low values 0.988 | S. cerevisiae deletion strains, locus YLR342W, strain FKS1 (second series), hits give low values 0.999 | S. cerevisiae deletion strains, locus YLR342W, strain FKS1, hits give low values 0.996 | S. cerevisiae deletion strains, locus YLR357W, strain rsc2, hits give low values 0.975 | S. cerevisiae deletion strains, locus YLR370C, strain arc18, hits give low values 0.984 | S. cerevisiae deletion strains, locus YLR371W, strain rom2, hits give low values 0.961 | S. cerevisiae deletion strains, locus YLR384C, strain iki3, hits give low values 0.985 | S. cerevisiae deletion strains, locus YLR418C, strain cdc73, hits give low values 1.02 | S. cerevisiae deletion strains, locus YML016C, strain PPZ1, hits give low values 0.995 | S. cerevisiae deletion strains, locus YML032C, strain rad52, hits give low values 0.98 | S. cerevisiae deletion strains, locus YML120C, strain ndi1, hits give low values 0.976 | S. cerevisiae deletion strains, locus YML124C, strain tub3, hits give low values 0.981 | S. cerevisiae deletion strains, locus YMR058W, strain fet3, hits give low values 0.986 | S. cerevisiae deletion strains, locus YMR078C, strain ctf18, hits give low values 0.98 | S. cerevisiae deletion strains, locus YMR125W, strain sto1, hits give low values 0.947 | S. cerevisiae deletion strains, locus YMR129W, hits give low values 0.974 | S. cerevisiae deletion strains, locus YMR205C, strain PFK2, hits give low values 0.988 | S. cerevisiae deletion strains, locus YMR223W, strain ubp8, hits give low values 1.02 | S. cerevisiae deletion strains, locus YMR231W, strain pep5, hits give low values 1.02 | S. cerevisiae deletion strains, locus YMR307W, strain GAS1, hits give low values 1.02 | S. cerevisiae deletion strains, locus YNL067W, strain RPL9B, hits give low values 0.996 | S. cerevisiae deletion strains, locus YNL071W, strain lat1, hits give low values 0.973 | S. cerevisiae deletion strains, locus YNL128W, strain TEP1, hits give low values 0.97 | S. cerevisiae deletion strains, locus YNL183C, strain NPR1, hits give low values 0.967 | S. cerevisiae deletion strains, locus YNL209W, strain ssb2, hits give low values 0.975 | S. cerevisiae deletion strains, locus YNL233W, strain BNI4, hits give low values 0.997 | S. cerevisiae deletion strains, locus YNL248C, strain rpa49, hits give low values 0.909 | S. cerevisiae deletion strains, locus YNL250W, strain rad50, hits give low values 0.986 | S. cerevisiae deletion strains, locus YNL271C, strain bni1, hits give low values 0.993 | S. cerevisiae deletion strains, locus YNL298W, strain CLA4, hits give low values 0.963 | S. cerevisiae deletion strains, locus YNL307C, strain MCK1, hits give low values 0.978 | S. cerevisiae deletion strains, locus YNL322C, strain KRE1 (second series), hits give low values 0.971 | S. cerevisiae deletion strains, locus YNL322C, strain KRE1, hits give low values 0.997 | S. cerevisiae deletion strains, locus YNR049C, strain mso1, hits give low values 0.963 | S. cerevisiae deletion strains, locus YNR052C, strain pop2, hits give low values 0.97 | S. cerevisiae deletion strains, locus YOL006C, strain TOP1, hits give low values 1.07 | S. cerevisiae deletion strains, locus YOL012C, strain htz1 1.13 | S. cerevisiae deletion strains, locus YOL147C, strain pex11, hits give low values 0.991 | S. cerevisiae deletion strains, locus YOR001W, strain rrp6, hits give low values 1 | S. cerevisiae deletion strains, locus YOR061W, strain CKA2, hits give low values 1 | S. cerevisiae deletion strains, locus YOR069W, strain VPS5, hits give low values 0.988 | S. cerevisiae deletion strains, locus YOR070C, strain gyp1, hits give low values 0.98 | S. cerevisiae deletion strains, locus YOR080W, strain dia2, hits give low values 0.983 | S. cerevisiae deletion strains, locus YOR083W, strain WHI5, hits give low values 0.983 | S. cerevisiae deletion strains, locus YOR106W, strain vam3, hits give low values 1.02 | S. cerevisiae deletion strains, locus YOR136W, strain idh2, hits give low values 0.996 | S. cerevisiae deletion strains, locus YOR144C, strain elg1, hits give low values 0.991 | S. cerevisiae deletion strains, locus YOR184W, strain ser1, hits give low values 0.979 | S. cerevisiae deletion strains, locus YOR231W, strain MKK1, hits give low values 0.995 | S. cerevisiae deletion strains, locus YOR265W, strain rbl2, hits give low values 0.981 | S. cerevisiae deletion strains, locus YOR270C, strain vph1, hits give low values 0.97 | S. cerevisiae deletion strains, locus YOR290C, strain snf2, hits give low values 0.943 | S. cerevisiae deletion strains, locus YOR316C, strain cot1, hits give low values 0.971 | S. cerevisiae deletion strains, locus YPL051W, strain arl3, hits give low values 0.995 | S. cerevisiae deletion strains, locus YPL078C, strain atp4, hits give low values 0.99 | S. cerevisiae deletion strains, locus YPL106C, strain sse1, hits give low values 0.914 | S. cerevisiae deletion strains, locus YPL240C, strain hsp82, hits give low values 0.979 | S. cerevisiae deletion strains, locus YPL256C, strain CLN2, hits give low values 0.954 | S. cerevisiae deletion strains, locus YPR119W, strain clb2, hits give low values 0.978 | S. cerevisiae deletion strains, locus YPR141C, strain kar3, hits give low values 0.973 | S. cerevisiae deletion strains, locus YPR163C, strain tif3, hits give low values 0.981 | S. cerevisiae deletion strains, locus YPR167C, strain met16, hits give low values 0.971 | S. cerevisiae deletion strains, strain wtn01, hits give low values 0.981 | S. cerevisiae strains, strain wild type, hits give low values 0.995
